Bioassay records deposited in PubChem BioAssay by several laboratories.
Compounds with a hit are over-represented: about 1.4% of the library has one in this group of screens.
beta cell repl: MIN6 beta-cell proliferation induction. proliferation, % at 10 µM. 0.29% of 330,000 active. AID 2380. MIN6 cells proliferation, ATPlite luminescence, 48 h; cells starved in 0.2% serum; 100% = growth in 10% serum;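 active = compounds whose signal lies at least 3.5 SD above the mean of all wells on their plate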
HSV augment: increases HSV replication in cells | HSV replication augmentation in cells, fold increase | maximum fold increase | 0.005% of 220,000 active; in the data active = maximum fold increase above about 1.5; tested in PC3 cells
Cardio protect: modulators protecting cardiomyocytes from myocardial damage | H9c2 cardiomyocytes, H2O2 injury protection, ATPLite, 2 h | AID 588492 | protection from H2O2 cell death, % at 20 µM | 0.63% of 360,000 active;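 active = compounds giving at least 50% protection of heart cells from peroxide-induced death in the single-dose screen, raw or plate-pattern-corrected value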
V-ATPase pHluor: yeast V-ATPase proton transport regulation by pHLuorin; S. cerevisiae, pHLuorin cytosolic pH fluorescence; response, % at 10 µM; 0.37% of 350,000 active; in the data active = response mostly above about 7.3%, no sharp cut-off; inactive = mostly below about 5.4%; note: actives read high
pCIP destab: lowers stability of the mouse p/CIP coactivator protein; Q05BA5; F442A p/CIP-EGFP cells, EGFP fluorescence, 16 h; decrease of EGFP signal, % at 10 µM; 0.01% of 290,000 active; AID 1984;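 active = EGFP signal decrease of at least 30% at 10 µM or well 3 SD below plate mean, unless failing retest; inactive = the rest, including hits failing retest or dose response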
CR mimetic SO: lowers age-related superoxide in aged yeast cells. S. cerevisiae aged cells, superoxide DHE fluorescence; active compounds read low. superoxide response (% of plate mean), % at 10 µM. 0.18% of 330,000 active;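 active = superoxide response under a set limit, about three screen SD below normal, cut at about 65% in these data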;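 note: yeast aged for seven days with compound at 30 °C before DHE staining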
V-ATPase pH SP: regulators of yeast V-ATPase proton transport | shares compounds with V-ATPase pHluor | S. cerevisiae pHLuorin cytosolic pH | response, % at 10 µM | 2% of 980 active | AID 602197; in the data active = response above about 24%
A number is an active result; i = inactive; nt = no result given.

SMILES	beta cell repl	HSV augment	Cardio protect	V-ATPase pHluor	pCIP destab	CR mimetic SO	V-ATPase pH SP
COc1ccc(C(C)(NC(C)=O)c2nc(/C=C/c3ccccc3)cs2)cc1 (configuration not stated)	nt	nt	i	nt	nt	nt	nt
Cc1ccc(-c2nn(C(C)(C)C)c3ncnc(NS(=O)(=O)c4ccc([N+](=O)[O-])cc4)c23)cc1	i	i	i	i	i	i	nt
O=C(Nc1ccc2oc(-c3cccnc3)nc2c1)c1ccc([N+](=O)[O-])o1	nt	i	i	11	i	nt	i
CCc1nn(C(C)C(=O)N(C)Cc2ccccc2)c(=O)c2cc3occc3n12 (configuration not stated)	i	nt	i	12	i	i	i
CC(C)C[C@H](NC(=O)NCc1ccccc1Cl)C(=O)O	i	i	i	i	i	i	nt
Cc1cc(C)n2nc(SCC(=O)NC(=O)c3ccccc3Cl)nc2n1	i	nt	i	9.8	nt	i	i
COc1cc2c(cc1OC)CN(C(=O)c1ccccc1C(=O)O)CC2	i	i	i	i	i	i	nt
Nc1nc(=S)c2[nH]cnc2[nH]1	i	nt	i	i	nt	i	nt
O=C(Nc1cccc(C(=O)O)c1)/C(=C\c1ccc2c(c1)OCO2)NC(=O)c1ccc(Br)o1	i	i	i	7.5	i	i	i
O=C(COC(=O)c1cc2ccccc2oc1=O)Nc1ccc(F)cc1F	i	i	i	i	i	i	nt
CCN(CC)C(=O)C1=C(C)N(Cc2ccccc2)C(=O)C(CC(=O)NC2CCCC2)C1 (configuration not stated)	nt	nt	i	7.1	nt	nt	i
COc1ccc(Nc2nc(OC)nc(OC)n2)cc1	i	nt	i	i	i	i	nt
COc1ccccc1NC(=O)CNC(=O)c1ccc(Br)o1	i	nt	i	i	i	i	nt
Cc1cc(=O)oc2cc(NC(=O)c3c(Cl)cnn3C)ccc12	i	nt	i	9.2	i	i	i
CN(C)S(=O)(=O)c1ccc(Cl)c(NC(=O)CN2CCc3ccccc3C2)c1	i	i	i	i	i	i	nt
CN(CC(=O)Nc1ccccc1Cl)C(=O)C1CCN(C(=O)c2ccc(Cl)cc2)CC1	i	nt	i	i	i	i	nt
Cn1c(=O)oc2cc(S(=O)(=O)Nc3ccc(F)cc3)ccc21	i	nt	i	7.4	i	i	i
Cc1n[nH]c(=S)n1Cc1ccccc1	i	i	i	9.8	i	i	i
CC(C)Sc1nnc(CNC(=O)C23CC4CC(CC(C4)C2)C3)n1C1CCCCC1	i	nt	i	i	i	i	nt
CCCN(CCC)CC(O)COc1ccc2c(c1)OCO2 (configuration not stated)	i	i	i	8.9	i	i	i
CCOC(=O)c1ccc(NC(=O)COc2ccccc2CNCCc2ccccc2)cc1	i	i	i	14	i	i	i
COc1ccc(/C=C2\C(=O)NCC(=O)N2C)cc1	i	nt	i	253	i	i	i
COc1ccc(NS(=O)(=O)c2ccc(C)c(C(=O)NCC(c3ccco3)N3CCCCC3)c2)cc1 (configuration not stated)	i	nt	i	9.9	nt	i	i
c1ccc(CCNC2=NCCS2)cc1	i	nt	i	i	i	i	nt
CCc1cc(/C(Cc2ccc3ccccc3n2)=N\O)c(O)cc1O	i	i	i	i	i	i	nt
SMILES	beta cell repl	HSV augment	Cardio protect	V-ATPase pHluor	pCIP destab	CR mimetic SO	V-ATPase pH SP
COc1cc(C2NC(=O)NC(C)=C2C(=O)OCc2ccc(C)cc2)cc(OC)c1O (configuration not stated)	i	i	i	9.5	i	i	i
COC(=O)Cn1c(=NC(=O)c2nc3ccccc3s2)sc2cc(S(N)(=O)=O)ccc21	i	i	i	i	i	i	nt
CC1Nc2nc(NC(=O)C(C)(C)C)[nH]c(=O)c2N(C)C1C (configuration not stated)	i	i	i	12	i	i	i
CN(CCOc1ccc(-c2ccn(S(=O)(=O)c3c(Cl)cccc3Cl)n2)cc1)c1ccccn1	i	i	i	i	i	i	nt
NC(=O)c1cnc(Cc2c[nH]c3ccccc23)c(I)c1	nt	nt	i	nt	nt	nt	nt
O=C(Cc1cnc2ncnn2c1)N1CCc2c([nH]c3ccccc23)C1c1ccccn1 (configuration not stated)	i	i	i	i	i	i	nt
